# Rv3671c inh – Rv3671c serine protease inhibitors, primary screen, biochemical, fluorescence polarization, M. tuberculosis H37Rv. P9WHR9. inhibition, % at 5.96 µM. hit rate 0.048% among 320,000; in the data active means inhibition above about 38%;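 further: extracellular domain of Rv3671c used as enzyme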
# UGM FP inh – M. tuberculosis UGM enzyme inhibitors, primary screen, biochemical, fluorescence polarization, single point | UDP-galactopyranose mutase (Mycobacterium tuberculosis (strain ATCC 25618 / H37Rv)), … | purified UGM, fluorescence polarization probe displacement | inhibition, % at 10 µM | hit rate 0.06% among 320,000; in the data active means inhibition above about 10%, passing the limit was not always enough; inconclusive means no clear call, values can overlap the other calls
# PriA SSB inh – inhibitors of Klebsiella pneumoniae PriA binding to SSB C-terminal tail, primary screen, biochemical, AlphaScreen | inhibition, % at 33 µM | AlphaScreen SSBct-PriA binding, biotinylated peptide | PriA–SSB C-terminal tail interaction (Klebsiella pneumoniae) | AID 1272365, 2023 | hit rate 0.6% among 430,000; in the data active means inhibition mostly above about 37%, no sharp cut-off; inactive means mostly below about 20%
# Mtb betalactam – beta-lactam sensitization of Mtb H37Rv, H37Rv. inhibition, % at 25 µM. M. tuberculosis H37Rv growth with meropenem, percent inhibition. hit rate 0.27% among 330,000; call rule not given here;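 further: growth measured after seven days incubation then overnight dye step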
# RecA splice inh – Mtb RecA intein splicing inhibitors, primary screen, biochemical, fluorescence, HTS | Protein RecA (Mycobacterium tuberculosis (strain ATCC 25618 / H37Rv)), P9WHJ3 | cell-free RecA intein splicing | inhibition, % (concentration not given with the values) | hit rate 0.75% among 290,000 | AID 2221, 2009; in the data active means inhibition above about 30%; inconclusive means no clear call, values can overlap the other calls
# Target sequence (P9WHJ3 whole entry, looked up, canonical isoform): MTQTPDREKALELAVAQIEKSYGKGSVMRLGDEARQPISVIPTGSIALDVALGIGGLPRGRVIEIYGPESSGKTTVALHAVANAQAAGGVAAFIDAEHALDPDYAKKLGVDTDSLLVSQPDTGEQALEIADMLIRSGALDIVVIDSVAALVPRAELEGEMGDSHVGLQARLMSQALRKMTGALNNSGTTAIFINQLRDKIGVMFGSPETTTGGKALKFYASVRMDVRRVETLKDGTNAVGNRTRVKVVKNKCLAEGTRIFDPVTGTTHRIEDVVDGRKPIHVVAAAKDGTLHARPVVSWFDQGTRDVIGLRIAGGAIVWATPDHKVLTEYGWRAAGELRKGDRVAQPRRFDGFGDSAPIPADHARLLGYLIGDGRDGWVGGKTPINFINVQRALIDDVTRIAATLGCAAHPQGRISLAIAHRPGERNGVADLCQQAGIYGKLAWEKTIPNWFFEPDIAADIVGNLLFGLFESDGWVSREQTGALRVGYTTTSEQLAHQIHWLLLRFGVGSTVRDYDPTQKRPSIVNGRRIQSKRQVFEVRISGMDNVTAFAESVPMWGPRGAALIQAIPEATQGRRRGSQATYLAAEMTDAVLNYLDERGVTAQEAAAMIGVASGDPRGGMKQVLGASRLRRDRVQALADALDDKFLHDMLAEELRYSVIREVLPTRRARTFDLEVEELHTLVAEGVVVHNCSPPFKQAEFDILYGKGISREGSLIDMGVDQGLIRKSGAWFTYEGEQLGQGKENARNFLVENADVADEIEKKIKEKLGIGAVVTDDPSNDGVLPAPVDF
# Numbers stand for hits; 0 = inactive; ? = inconclusive; - = no result shown; ! = not active in a repeat. The list is not random: actives were taken first. Their share in the collection is about 1.1%.
SMILES,Rv3671c inh,UGM FP inh,PriA SSB inh,Mtb betalactam,RecA splice inh
CC(C)C(=O)Nc1nc(-c2ccccn2)cs1,-,-,74,-,-
Fc1cccc(CSc2nnc3c(n2)[nH]c2ccccc23)c1,0,0,0,0,0
COc1ccccc1Nc1nnc(C)c(=O)[nH]1,0,0,0,0,0
COc1ccc(C(=O)Nc2ccc3c(c2)C(=O)c2ccccc2C3=O)cc1OC,0,0,0,0,0
C/C(=C\C(=S)Nc1ccccc1)Nc1ccc2ccccc2c1,0,0,67,0,0
COC(=O)c1ccc(C(=O)Nc2nnc(-c3ccc4c(c3)CCCC4)o2)cc1,-,-,38,-,-
CSc1nccc(-c2nn(-c3ccc(Cl)cc3)ccc2=O)n1,-,-,53,-,-
C=CCNC(=O)C(=O)Nc1cc(N2CCCS2(=O)=O)ccc1C,-,-,0,-,-
O=C([C@@H]1CC=CCC1)N1Cc2cncnc2C1,-,-,0,-,-
O=C(CSc1cccc2cccnc12)Nc1ccc2ccccc2c1,-,-,0,-,-
COc1ccc(C(=O)NCC(c2ccsc2)N2CCc3ccccc3C2)cc1 (stereo unspecified),-,-,0,-,-
COc1ccc2ccc3c(c2c1)N=CC1(O3)N(C)c2ccccc2C1(C)C (stereo unspecified),0,0,0,0,76
O=C(CSc1cccc2cccnc12)Nc1cc(C(=O)O)cc(C(=O)O)c1,0,0,75,0,0
Clc1ccc(OCc2nc(-c3ccccn3)n[nH]2)cc1,0,0,64,0,0
COc1ccc(CC(=O)Nc2cc(-n3ccc4ccccc43)ncn2)cc1OC,-,-,0,-,-
COc1ccc(C2CC(c3cccs3)=NN2C(=O)c2ccccc2)cc1OC (stereo unspecified),0,0,0,0,0
COc1ccc2c(c1)c1nc3ccccc3nc1n2CC(=O)OC(C)C,0,18.7,0,0,0
CCOC(=O)c1c(C)n(Cc2ccccc2)c2ccc(OCC(O)Cn3nc(C)nc3C)cc12 (stereo unspecified),0,0,104.2,0,0
Cc1ccc(NC2=C(Cl)C(=O)OC2OC(=O)c2ccco2)cc1C (stereo unspecified),0,0,0,0,54
COc1ccccc1NC(=O)CSc1n[nH]c(-c2ccco2)n1,-,-,0,-,-
CCOC(=O)CC(C)=NNC(=O)Nc1ccccc1,-,-,0,-,-
COc1ccc(-c2cn3c(C(=O)N4CCN(c5ccc(F)c(Cl)c5)CC4)csc3n2)cc1,-,-,0,-,-
O=S(=O)(c1ccccc1)N1CCC(c2ccccn2)C1 (stereo unspecified),-,-,40,-,-
Cc1c(C)n2c3c(=O)n(Cc4cccc5ccccc45)c(=O)n(C)c3nc2n1CCN1CCOCC1,-,-,0,-,-
COc1ccc(NC(=O)CSc2n[nH]c(-c3ccccn3)n2)cc1,0,0,67.3,0,0
SMILES,Rv3671c inh,UGM FP inh,PriA SSB inh,Mtb betalactam,RecA splice inh
c1ccc(-c2csc3nnc(SCc4ccc5c(c4)OCCO5)n23)cc1,0,0,40!,0,0
CSc1ccccc1C(=O)Nc1nc(-c2ccc(F)cc2)cs1,-,-,0,-,-
Cc1ccc(C(C[N+](=O)[O-])c2c(N)n(C)c(=O)n(C)c2=O)cc1 (stereo unspecified),0,0,0,0,0
COc1ccc(Cn2cnc3c4cc(C)ccc4n(CC(=O)Nc4ccc5c(c4)OCO5)c3c2=O)cc1,-,-,0,-,-
CC/C(=C/c1sc2ccc(C)cc2[n+]1CCO)SC,0,0,0,0,34.0
CC(=NN1CCN(Cc2ccc(Cl)cc2)CC1)c1ccc([N+](=O)[O-])cc1,-,-,44,-,-
O=C(CSc1nccn1-c1cccc(Cl)c1)N1CCc2ccccc21,-,-,44.0,-,-
CC(=O)NC1N=C(C)N(c2ccccc2)C1=O (stereo unspecified),0,0,0,0,52
CCOC(=O)C1=C(Cc2ccc(C)cc2)C(=O)c2ccccc2C1=O,0,0,-,0,61
CSC[C@@](C)(O)CNC(=O)c1ccccc1F,-,-,0,-,-
O=[N+]([O-])c1cccc(C(=Nc2ccccc2)NO)c1,0,0,0,0,0
Cc1cc[n+](-c2nc([O-])sc2C=NNc2ccc([N+](=O)[O-])cc2)cc1,-,-,0,-,-
COc1ccc(NC(=O)/C(C#N)=C/c2ncc([N+](=O)[O-])n2C)c(OC)c1,0,0,0,0,37
CSc1ccccc1C(=O)Nc1nc(-c2ccccn2)cs1,-,-,106.5,-,-
Cc1cc(NC(=O)COc2ccc(Cl)cc2Cl)nc2c1c(=O)oc1ccccc12,-,-,0,-,-
C/C(C=NNC(=O)c1nnn(-c2nonc2N)c1CN1CCC(C)CC1)=C/c1ccccc1,-,-,0,-,-
Cc1ccc(S(=O)(=O)N2CCOCC2)cc1NC(=O)CNCc1ccccn1,0,0,44,0,0
Cc1ccc(C(=O)Nc2nc(-c3ccccn3)cs2)cc1-n1cccc1,-,-,103.2,-,-
COc1cnc(-c2ccccn2)nc1Oc1cc(Cl)cc(Cl)c1,-,-,63,-,-
CCn1cc(NC(=O)N2CCN(c3ccccc3F)CC2)c2ccccc21,-,-,0,-,-
COC(CNS(C)(=O)=O)c1ccccc1Cl (stereo unspecified),-,-,0,-,-
NC(=O)CSc1nccc(-c2ccc3c(c2)OCO3)n1,-,-,0,-,-
COc1cccc(C(=O)NCCNc2ccc(Nc3ccccn3)nn2)c1OC,-,-,0,-,-
CC(=O)Nc1cccc(OC(=O)COc2ccc(Br)cc2)c1,0,0,0,0,35.4
O=C(NCC(O)(c1cccs1)C1CC1)c1cccs1 (stereo unspecified),-,-,0,-,-
SMILES,Rv3671c inh,UGM FP inh,PriA SSB inh,Mtb betalactam,RecA splice inh
O=C(CCl)Nc1cc(S(=O)(=O)N2CCCCCC2)ccc1Cl,0,0,0,0,67
COc1ccccc1NC(=O)C1=C(C)Nc2nc(-c3cccs3)nn2C1c1cccc(O)c1 (stereo unspecified),0,0,0,0,0
COc1cccc2c1C(=N)c1c(O)c3c(c(O)c1C2=O)CC(O)(C(C)=O)CC3OC1CC(N)C(O)C(C)O1 (stereo unspecified),-,-,85,-,-
CCC(=O)Nc1nnc(SCC(=O)N2CCc3ccccc32)s1,-,-,0,-,-
O=C(CSc1n[nH]c(-c2ccccn2)n1)Nc1ccccc1,0,0,82.2,0,0
Cc1cccc(OCC(=O)NCC(=O)NN=Cc2ccc(O)cc2O)c1,-,-,0,-,-
O=S(=O)(Cc1ccco1)C1CCN(S(=O)(=O)c2ccccc2F)CC1,-,-,83,-,-
COCCCn1c(=C(C#N)C(N)=O)s/c(=C/c2ccc(OC(F)F)c(OC)c2)c1=O,-,-,0,-,-
O=C(c1ccoc1)N1CCN(CCn2ccnc2-c2ccccc2)CC1,-,-,0,-,-
CC(=O)c1cccc(NC(=O)C[C@H](C)n2cncn2)c1,-,-,0,-,-
CCN(Cc1ccccc1)C(=O)c1cn(-c2ccc(C)cc2)nn1,-,-,0,-,-
Cc1[nH][nH]c(=O)c1C(c1ccc(-c2cccc(Cl)c2)o1)c1c(C)[nH][nH]c1=O,0,0,0,0,97
CC(C)(C)CC(=O)NCCn1ncc2c(=O)n(Cc3ccccc3F)cnc21,-,-,0,-,-
O=C(NCC1CCC(c2nc3ccccc3[nH]2)CC1)c1ccno1 (stereo unspecified),-,-,0,-,-
